UDG counterscr: blocks uracil-DNA glycosylase in AID counter-screen; FRET deamination/UDG coupled assay, UDG read, 4 h; Potency, µM (series often up to 115 µM), usual class: inhibitors; hit rate 0.14% among 91,000; further: nearly all actives have a fitted effect of over 65% in size
AID inhibitor: inhibitors of human activation induced cytidine deaminase; AID 1347428; AID deamination FRET fluorescence, UDG-coupled, 4 h; hit rate 0.32% among 91,000; Potency, µM (highest dose often 115 µM), actives largely listed as inhibitors; further: nearly all actives have a fitted effect of over 25% in size
Target sequence (Q9GZX7 whole entry, looked up): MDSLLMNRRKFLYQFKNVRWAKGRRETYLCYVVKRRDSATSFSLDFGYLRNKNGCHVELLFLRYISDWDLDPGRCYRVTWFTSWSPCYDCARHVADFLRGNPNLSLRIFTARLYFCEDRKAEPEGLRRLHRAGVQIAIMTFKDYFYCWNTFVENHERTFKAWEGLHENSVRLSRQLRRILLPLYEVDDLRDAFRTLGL
Numbers stand for hits; 0 = inactive; ? = inconclusive. An excerpt weighted towards active compounds, which were near 0.47% of everything screened. The call rests on the fitted dose curve; in most records, active means well fitted curve in the direction sought with a large enough effect; inconclusive means small, poorly fitted or top-dose-only effect, or another doubt; inactive means no such curve, though single readings can be large; an effect the other way counts as inactive or inconclusive.

SMILES | UDG counterscr | AID inhibitor
O=C(CCNc1nc(Cl)nc2nc[nH]c12)NC1CC1 | 0 | 0
Cc1ccc(C(=O)c2cn(Cc3ccccc3F)c3cc4c(cc3c2=O)OCCO4)cc1 | 0 | ?
CCc1ccccc1Nc1nn2c(=O)c3ccc(C(=O)NCc4cccs4)cc3nc2s1 | 0 | 32µM
Cc1nc(NC(C)(C)C)sc1C(=O)Nc1ccccc1 | 0 | 0
COc1ccc(-c2nc3ccccc3n2Cc2ccc(Cl)cc2)cc1 | ? | 45µM
CCn1cc2nc(SCc3cccc(C(F)(F)F)c3)n(CCc3ccccc3)c(=O)c2n1 | 0 | ?
O=C(CSc1nnc(-c2ccc(S(=O)(=O)N3CCCCCC3)cc2)o1)c1ccc(F)cc1 | 0 | 0
O=C(CC1N=C2c3ccccc3N=C(SCc3ccc(Cl)cc3)N2C1=O)NC1CCCCC1 (stereo unspecified) | 0 | 0
CCN(CC)CCNC(=O)c1ccc2c(=O)n3nc(Nc4ccccc4OC)sc3nc2c1 | 0 | 71µM
CCc1ccc2c(c1)NC(c1ccc(OC)cc1)=NC(c1ccncc1)=N2 | 89.1µM | ?
CCn1cc2nc(SCc3cccc(C(F)(F)F)c3)n(Cc3ccc(Cl)cc3)c(=O)c2n1 | 0 | 25µM
N#C/C(=C\c1ccc(-c2ccc(Cl)c(C(=O)O)c2)o1)c1nc2ccccc2[nH]1 | 0 | 28µM
C=CCSc1nnc(NC(=O)c2cc(=O)c3ccc(Br)cc3o2)s1 | 0 | 0
CCOc1ccc(-c2noc(CSc3nnc(Cc4ccccc4)n3-c3ccc(F)cc3)n2)cc1 | 0 | ?
Fc1nc(F)c(F)c(Sc2nc3ccccc3s2)c1F | 0 | 0
COC(=O)c1ccccc1NC(=O)CSc1nnc(-c2ccc(Cl)cc2)n1Cc1ccco1 | 0 | 0
CCCCNc1oc(/C=C/c2cccc(OC)c2)nc1C#N | 0 | 0
CCOc1ccc(-c2nn(-c3ccccc3)cc2C2NC(=O)NC(C)=C2C(=O)OC(C)C)cc1 (stereo unspecified) | ? | 45µM
C=C(C)C1CCC2(COC(=O)CCC(=O)O)CC[C@]3(C)C(CCC4[C@@]5(C)CCC(OC(=O)CCC(=O)O)C(C)(C)C5CC[C@]43C)C12 (stereo partly specified) | 0 | 28µM
CC(Oc1cccc(Cl)c1)C(=O)OCc1nc(N)nc(N)n1 (stereo unspecified) | 0 | 0
Oc1ccc(NCc2ccccc2OCc2ccccc2F)cc1 | 0 | 20µM
COc1ccc(-c2c(C#N)c(SCC(=O)Nc3ccccc3C)nc(C)c2C(=O)Nc2ccc(Cl)cc2)cc1 | ? | 0
Oc1cccc(C=Nc2cccc3ccccc23)c1 | 0 | 0
CCSC1=N/C(=C\c2cccc3ccccc23)C(=O)S1 | 0 | 0
Cc1cccn2c(=O)c3cc(C(=O)NC(C)c4ccccc4)c(=N)n(CCOCCO)c3nc12 (stereo unspecified) | 0 | 0
SMILES | UDG counterscr | AID inhibitor
COc1ccc(-n2cc(-c3ccccc3)c3c(NC4CCCC4)ncnc32)cc1 | 0 | 35.5µM
O=C(Nc1cccc2cccnc12)C(c1ccccc1)c1ccccc1 | 89µM | 0
CC(C)(C)C1CCc2nc(SCC(N)=O)c(C#N)c(C(F)(F)F)c2C1 (stereo unspecified) | 79µM | ?
COc1ccc(-c2nc3ccccc3n2Cc2ccc(C(C)C)cc2)cc1 | 0 | ?
Cc1ccc(C)c(N2CCN(C(=O)c3cc4ccc5cccnc5c4[nH]3)CC2)c1 | 0 | ?
COc1ccc2c(c1)Cc1sc(NC(=O)c3cccc(F)c3)nc1-2 | 0 | ?
C=CCNC(=O)C1CCN(Cc2ccc(Cl)cc2)CC1 | 0 | 0
O=C(O)CCC(=O)N1N=C(c2ccsc2)CC1c1ccc(Br)cc1 (stereo unspecified) | 0 | 0
CCc1ccc(NS(=O)(=O)c2cc(-c3cnc(C4CC4)o3)ccc2C)cc1 | 0 | 0
Cc1ccc(Cc2nc3ccccc3nc2SCC(=O)N2CCCCC2C)cc1 (stereo unspecified) | 0 | 50µM
COc1ccc(N2CCN(C(=O)Cn3ncc4c3-c3cc(C)ccc3OC4)CC2)cc1 | 0 | 0
Cc1nn(-c2ccc3nnc(C)n3n2)c2c1C(c1cccc(OC(C)C)c1)CC(=O)N2 (stereo unspecified) | 0 | 0
COc1ccc(CCNC(=O)Cn2c(=O)c3cccn3c3ccccc32)cc1OC | 0 | 0
COc1ccc(CC(=O)Oc2ccc3cc(Br)ccc3c2)cc1OC | 0 | 0
O=C(NCc1ccccc1)C1CCN(C(=O)/C=C/c2cccc(C(F)(F)F)c2)CC1 | 0 | 0
c1ccc(-c2ccc(-c3ccn[nH]3)cc2)cc1 | 0 | 0
O=C(c1cccn2c(=O)c3cc(Cl)ccc3nc12)N1CCN(c2ccccc2F)CC1 | 79µM | 0
CCOC(=O)c1c(C)oc2nc(C)nc(NC(C)c3ccccc3)c12 (stereo unspecified) | 0 | 79µM
COc1cccc(CNC(=O)CC(c2ccc(C)cc2)N2Cc3ccccc3C2=O)c1 (stereo unspecified) | 0 | ?
Cc1ccc(C)c(NC(=O)Cn2nc(C)c3ccccc32)c1 | 0 | 0
Cc1cccc(N2CCN(C(=O)c3cc4ccc5cccnc5c4[nH]3)CC2C)c1 (stereo unspecified) | ? | 35µM
Cc1cccc(N2CCN(c3ncnc4onc(-c5ccc(F)cc5)c34)CC2C)c1 (stereo unspecified) | 79µM | ?
Brc1c(Br)c(Br)c2[nH]cnc2c1Br | 0 | 0
O=c1[nH]c(SCc2ccc([N+](=O)[O-])cc2)nc2c1CCCC2 | ? | 0
CC(=O)C1=CC[C@H]2[C@@H]3CC[C@H]4C[C@@H](O)CC[C@]4(C)[C@H]3CC[C@]12C | 0 | 0
SMILES | UDG counterscr | AID inhibitor
CCOc1ccc(-n2c(Cc3ccccc3)nnc2SCc2nc(-c3ccccc3OC)no2)cc1 | 0 | ?
CCc1ccc(-c2nn(-c3ccccc3)cc2/C=N/O)cc1 | 0 | 0
COc1c(Cl)cc(C(=O)N(Cc2ccc(C)o2)C2CCS(=O)(=O)C2)cc1Cl (stereo unspecified) | 89µM | 0
CCCCC(=O)Nc1oc2c(C)cccc2c(=O)c1-c1cc(OC)c(OC)c(OC)c1 | 0 | 0
Clc1cccc(-n2cc(-c3ccccc3)c3c(NC4CCCC4)ncnc32)c1 | 0 | ?
CCc1ccccc1N(C)C(=O)c1nn(C)c2c1CSc1ccccc1-2 | 0 | ?
COc1cc(OC)c(NC(c2nnc(-c3ccccc3)o2)c2ccc(F)cc2Cl)cc1Cl (stereo unspecified) | 0 | 0
CCn1cc2nc(SCc3cccc(C)c3)n(CCc3ccccc3)c(=O)c2n1 | 0 | 35µM
Cc1cccc(NC(=O)CN(C)S(=O)(=O)c2ccc3c(c2)c(=O)n(C)c(=O)n3C)c1 | 0 | 0
O=C(c1cccs1)N(Cc1ccco1)C1CC1 | 0 | 0
Cc1ccccc1Cn1c(SCc2ccc(C(=O)NCc3cccs3)cc2)nc2ccncc21 | 0 | 0
CCc1ccc(NC(=O)CSc2nc(C)c(C(=O)Nc3ccc(Cl)cc3)c(-c3ccc(OC)cc3)c2C#N)cc1 | 89µM | ?
CCOc1ccccc1N1CC(c2nc3ccccc3n2CCCCOc2ccccc2)CC1=O (stereo unspecified) | 0 | 0
COc1ccccc1OCC(=O)N1CCC(c2nc3ccccc3o2)CC1 | 0 | 0
CCOc1ccc(NC(=O)CN(C)S(=O)(=O)c2ccc3c(c2)c(=O)n(C)c(=O)n3C)cc1 | 0 | 22.4µM
O=S(=O)(N1CCCCC1)N1CCCC(c2nc3ccccc3o2)C1 (stereo unspecified) | 0 | 0
CCc1ccc(C(=O)c2cn(Cc3ccc(F)cc3)c3cc(OC)c(OC)cc3c2=O)cc1 | 0 | 35µM
CCOc1ccc(-n2c(Cc3ccccc3)nnc2SCc2nc(-c3cccs3)no2)cc1 | ? | 32µM

Screens as filed in PubChem BioAssay.
